Reference: PubChem BioAssay AID1159580 (chemical genetic matrix, 2015)
The campaign covered roughly 5,500 compounds. About 2,000 (36%) were called active. About 18% were inconclusive and are not listed. No stated cut-off is given here; in the data, active means normalized growth mostly below about 0.91 (no sharp cut-off); inconclusive means no clear call, values can overlap the other calls; inactive means mostly above about 0.92. Some of the results follow.

Experiment: chemical genetic growth profiling, strain panel (AID 1159580);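 further: tested at 20 µM; growth read once vehicle control cultures reached saturation at 30 °C; 1 = growth at the plate median or of vehicle wells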
Conditions: growth OD
[1] = S. cerevisiae deletion strains, locus YAL013W, strain DEP1, stronger effect = lower value
[2] = S. cerevisiae deletion strains, locus YBR229C, strain ROT2, stronger effect = lower value
[3] = S. cerevisiae deletion strains, locus YDL101C, strain DUN1, stronger effect = lower value
[4] = S. cerevisiae deletion strains, locus YDR150W, strain NUM1, stronger effect = lower value
[5] = S. cerevisiae deletion strains, locus YEL061C, strain CIN8, stronger effect = lower value
[6] = S. cerevisiae deletion strains, locus YGR078C, strain PAC10, stronger effect = lower value
[7] = S. cerevisiae deletion strains, locus YHR030C, strain SLT2, stronger effect = lower value
[8] = S. cerevisiae deletion strains, locus YHR087W, strain rtc3, stronger effect = lower value
[9] = S. cerevisiae deletion strains, locus YJR043C, strain POL32, stronger effect = lower value
[10] = S. cerevisiae deletion strains, locus YJR075W, strain HOC1, stronger effect = lower value
[11] = S. cerevisiae deletion strains, locus YLR039C, strain RIC1, stronger effect = lower value
[12] = S. cerevisiae deletion strains, locus YLR058C, strain SHM2 (second series), stronger effect = lower value
[13] = S. cerevisiae deletion strains, locus YLR085C, strain ARP6, stronger effect = lower value
[14] = S. cerevisiae deletion strains, locus YLR262C, strain YPT6, stronger effect = lower value
[15] = S. cerevisiae deletion strains, locus YML094W, strain GIM5, stronger effect = lower value
[16] = S. cerevisiae deletion strains, locus YMR219W, strain ESC1, stronger effect = lower value
[17] = S. cerevisiae deletion strains, locus YMR263W, strain SAP30, stronger effect = lower value
[18] = S. cerevisiae deletion strains, locus YNL153C, strain GIM3, stronger effect = lower value
[19] = S. cerevisiae deletion strains, locus YNL298W, strain CLA4 (second series), stronger effect = lower value
[20] = S. cerevisiae deletion strains, locus YNL322C, strain KRE1, stronger effect = lower value
[21] = S. cerevisiae deletion strains, locus YNR030W, strain Alg12, stronger effect = lower value
[22] = S. cerevisiae deletion strains, locus YPL055C, strain LGE1, stronger effect = lower value
[23] = S. cerevisiae deletion strains, locus YPL241C, strain CIN2, stronger effect = lower value
[24] = S. cerevisiae deletion strains, locus YPR135W, strain CTF4, stronger effect = lower value
[25] = S. cerevisiae deletion strains, locus YHR079C, strain IRE1, stronger effect = lower value
[26] = S. cerevisiae deletion strains, locus YJL095W, strain BCK1, stronger effect = lower value
[27] = S. cerevisiae deletion strains, locus YJR066W, strain TOR1, stronger effect = lower value
[28] = S. cerevisiae deletion strains, locus YLR113W, strain HOG1, stronger effect = lower value
[29] = S. cerevisiae deletion strains, locus YOR231W, strain MKK1, stronger effect = lower value
[30] = S. cerevisiae deletion strains, locus YPL256C, strain CLN2, stronger effect = lower value
[31] = S. cerevisiae deletion strains, locus YAL040C, strain CLN3, stronger effect = lower value
[32] = S. cerevisiae deletion strains, locus YCL061C, strain MRC1 (second series), stronger effect = lower value
[33] = S. cerevisiae deletion strains, locus YDR363W, strain ESC2, stronger effect = lower value
[34] = S. cerevisiae deletion strains, locus YER002W, strain NOP16, stronger effect = lower value
[35] = S. cerevisiae deletion strains, locus YGR229C, strain SMI1, stronger effect = lower value
[36] = S. cerevisiae deletion strains, locus YMR307W, strain GAS1, stronger effect = lower value
[37] = S. cerevisiae deletion strains, locus YNL128W, strain TEP1, stronger effect = lower value
[38] = S. cerevisiae deletion strains, locus YNL175C, strain NOP13, stronger effect = lower value
[39] = S. cerevisiae deletion strains, locus YNL197C, strain WHI3, stronger effect = lower value
[40] = S. cerevisiae deletion strains, locus YNL224C, strain SQS1, stronger effect = lower value
[41] = S. cerevisiae deletion strains, locus YOR083W, strain WHI5 (second series), stronger effect = lower value
[42] = S. cerevisiae strains, strain wild type, stronger effect = lower value

Measured: normalized growth

Cc1cc(C)c(NC(=S)NCCCN2CCOCC2)c(C)c1
inactive: [1] 1 | [2] 1.01 | [3] 0.992 | [4] 0.901 | [5] 1.01 | [6] 1.02 | [7] 1.07 | [8] 1.01 | S. cerevisiae deletion strains, locus YJL187C, strain SWE1, stronger effect = lower value 1.01 | [9] 0.986 | [10] 0.999 | [11] 1.03 | [12] 1.01 | [13] 1.05 | [14] 1.02 | [15] 1 | [16] 1 | [17] 1.03 | [18] 0.992 | [19] 1.04 | [20] 1.01 | [21] 1.02 | [22] 0.912 | [23] 0.995 | [24] 1.01

COc1cc(OC)c(C(=O)CCCN2CCCC2)c(OC)c1
inactive: [7] 1.07 | [25] 1.04 | [26] 1.03 | [27] 0.973 | [28] 1.01 | S. cerevisiae deletion strains, locus YNL183C, strain NPR1, stronger effect = lower value 0.973 | [29] 1.03 | [30] 1.05

O=C(CCN1CCCCC1)c1ccc(-c2ccccc2)cc1
inactive: S. cerevisiae deletion strains, locus YAR019C, strain CDC15, stronger effect = lower value 0.97 | S. cerevisiae deletion strains, locus YBL105C, strain PKC1, stronger effect = lower value 0.975 | S. cerevisiae deletion strains, locus YBR135W, strain CKS1, stronger effect = lower value 0.984 | S. cerevisiae deletion strains, locus YBR136W, strain MEC1, stronger effect = lower value 0.981 | S. cerevisiae deletion strains, locus YBR160W, strain CDC28, stronger effect = lower value 0.987 | S. cerevisiae deletion strains, locus YDL017W, strain CDC7, stronger effect = lower value 0.982 | S. cerevisiae deletion strains, locus YDL028C, strain MPS1, stronger effect = lower value 0.984 | S. cerevisiae deletion strains, locus YDL108W, strain KIN28, stronger effect = lower value 0.979 | S. cerevisiae deletion strains, locus YDL132W, strain cdc53, stronger effect = lower value 0.977 | S. cerevisiae deletion strains, locus YDL214C, strain PRR2, stronger effect = lower value 0.909 | S. cerevisiae deletion strains, locus YDR052C, strain DBF4, stronger effect = lower value 0.977 | S. cerevisiae deletion strains, locus YDR054C, strain cdc34, stronger effect = lower value 0.966 | S. cerevisiae deletion strains, locus YDR226W, strain ADK1, stronger effect = lower value 0.983 | S. cerevisiae deletion strains, locus YDR477W, strain SNF1, stronger effect = lower value 0.785 | S. cerevisiae deletion strains, locus YER123W, strain YCK3, stronger effect = lower value 0.892 | S. cerevisiae deletion strains, locus YER133W, strain GLC7, stronger effect = lower value 0.961 | S. cerevisiae deletion strains, locus YFL009W, strain cdc4, stronger effect = lower value 0.98 | S. cerevisiae deletion strains, locus YFL029C, strain CAK1, stronger effect = lower value 0.978 | S. cerevisiae deletion strains, locus YFR003C, strain YPI1, stronger effect = lower value 0.979 | S. cerevisiae deletion strains, locus YFR019W, strain FAB1, stronger effect = lower value 0.961 | S. cerevisiae deletion strains, locus YFR028C, strain CDC14, stronger effect = lower value 0.976 | S. cerevisiae deletion strains, locus YGR040W, strain KSS1, stronger effect = lower value 0.839 | S. cerevisiae deletion strains, locus YGR052W, strain FMP48, stronger effect = lower value 0.625 | [25] 0.691 | S. cerevisiae deletion strains, locus YHR082C, strain KSP1, stronger effect = lower value 0.811 | S. cerevisiae deletion strains, locus YIL147C, strain SLN1, stronger effect = lower value 0.977 | [26] 0.689 | S. cerevisiae deletion strains, locus YJL128C, strain PBS2, stronger effect = lower value 0.866 | S. cerevisiae deletion strains, locus YJL157C, strain FAR1, stronger effect = lower value 0.925 | S. cerevisiae deletion strains, locus YJR016C, strain ILV3, stronger effect = lower value 0.98 | S. cerevisiae deletion strains, locus YJR066W, strain TOR1 (second series), stronger effect = lower value 0.898 | [27] 0.733 | S. cerevisiae deletion strains, locus YKL067W, strain YNK1, stronger effect = lower value 0.93 | S. cerevisiae deletion strains, locus YKL193C, strain SDS22, stronger effect = lower value 0.976 | S. cerevisiae deletion strains, locus YLR133W, strain CKI1, stronger effect = lower value 0.908 | S. cerevisiae deletion strains, locus YLR403W, strain SFP1, stronger effect = lower value 0.755 | S. cerevisiae deletion strains, locus YML070W, strain DAK1, stronger effect = lower value 0.909 | S. cerevisiae deletion strains, locus YMR001C, strain CDC5, stronger effect = lower value 0.972 | S. cerevisiae deletion strains, locus YMR205C, strain PFK2 (second series), stronger effect = lower value 0.941 | S. cerevisiae deletion strains, locus YMR277W, strain FCP1, stronger effect = lower value 0.974 | S. cerevisiae deletion strains, locus YNL006W, strain LST8, stronger effect = lower value 0.983 | S. cerevisiae deletion strains, locus YNL020C, strain ARK1, stronger effect = lower value 0.822 | S. cerevisiae deletion strains, locus YNL161W, strain CBK1, stronger effect = lower value 0.991 | S. cerevisiae deletion strains, locus YNL207W, strain RIO2, stronger effect = lower value 0.971 | S. cerevisiae deletion strains, locus YNL222W, strain SSU72, stronger effect = lower value 0.977 | S. cerevisiae deletion strains, locus YOL078W, strain AVO1, stronger effect = lower value 0.98 | S. cerevisiae deletion strains, locus YOL136C, strain PFK27, stronger effect = lower value 0.896 | S. cerevisiae deletion strains, locus YOR061W, strain CKA2, stronger effect = lower value 0.805 | S. cerevisiae deletion strains, locus YOR119C, strain RIO1, stronger effect = lower value 0.757 | [29] 0.782 | S. cerevisiae deletion strains, locus YOR329C, strain SCD5, stronger effect = lower value 0.976 | S. cerevisiae deletion strains, locus YPL031C, strain PHO85, stronger effect = lower value 0.79 | S. cerevisiae deletion strains, locus YPL153C, strain RAD53, stronger effect = lower value 0.872 | S. cerevisiae deletion strains, locus YPL204W, strain HRR25, stronger effect = lower value 0.889 | S. cerevisiae deletion strains, locus YPL209C, strain IPL1, stronger effect = lower value 0.981 | S. cerevisiae deletion strains, locus YPR025C, strain CCL1, stronger effect = lower value 0.982 | S. cerevisiae deletion strains, locus YPR106W, strain ISR1, stronger effect = lower value 0.989 | S. cerevisiae deletion strains, locus YPR111W, strain DBF20, stronger effect = lower value 0.97 | S. cerevisiae deletion strains, strain NNK1, stronger effect = lower value 0.966 | S. cerevisiae deletion strains, strain TSCII, stronger effect = lower value 0.97
active: S. cerevisiae deletion strains, locus YGR092W, strain DBF2, stronger effect = lower value 0.193 | [7] 0.567 | S. cerevisiae deletion strains, locus YHR205W, strain SCH9, stronger effect = lower value 0.471 | S. cerevisiae deletion strains, locus YKL048C, strain ELM1, stronger effect = lower value 0.699 | S. cerevisiae deletion strains, locus YKL101W, strain HSL1, stronger effect = lower value 0.454 | [28] 0.642 | S. cerevisiae deletion strains, locus YNL307C, strain MCK1 (second series), stronger effect = lower value 0.246 | [30] 0.684

O=C(OCCN1CCCCC1)c1c[nH]c2ccccc12
inactive: [31] 1 | [32] 1.01 | [33] 0.997 | [34] 1.02 | [6] 1.02 | [35] 0.999 | [17] 0.999 | [36] 1.01 | [37] 1.01 | [38] 1.01 | [39] 1 | [40] 0.994 | [41] 1 | [22] 0.997

CCCCOc1ccc(C(=O)CCC(=O)O)cc1
inactive: [1] 0.977 | S. cerevisiae deletion strains, locus YCL061C, strain MRC1, stronger effect = lower value 0.936 | S. cerevisiae deletion strains, locus YDL134C, strain PPH21, stronger effect = lower value 1.04 | [4] 0.934 | [5] 1 | [6] 0.939 | [7] 0.997 | [8] 0.982 | [10] 0.931 | S. cerevisiae deletion strains, locus YKL190W, strain CNB1, stronger effect = lower value 1.02 | [11] 0.945 | [12] 1.01 | [13] 0.985 | [14] 0.946 | [15] 1.01 | [16] 0.983 | [17] 0.969 | [19] 1.01 | [20] 1.01 | [21] 0.982 | S. cerevisiae deletion strains, locus YOL006C, strain TOP1, stronger effect = lower value 1.05 | [22] 0.909 | [23] 1.01 | [24] 1.03 | [42] 1.03
active: [2] 0.915 | [3] 0.886 | [9] 0.879 | [18] 0.904

CCCc1c(OCCCOc2ccc(OCC(=O)O)cc2)ccc(C(C)=O)c1O
inactive: [31] 0.942 | [32] 0.999 | [4] 0.997 | [33] 1.01 | [34] 1.04 | [17] 1.01 | [38] 0.98 | [39] 0.987 | [40] 0.963 | [20] 1.01 | [41] 0.914 | [23] 1

CCCCOc1cc(C(=O)O)ccc1OC
inactive: [1] 0.97 | [2] 0.984 | [3] 0.987 | [4] 0.988 | [5] 1.01 | [6] 0.971 | [35] 1 | [7] 0.999 | [8] 0.977 | [9] 0.985 | [10] 0.962 | [11] 1.02 | [12] 0.979 | [13] 1.01 | [14] 1.04 | [15] 1 | [16] 0.975 | [17] 0.977 | [36] 0.956 | [37] 1.02 | [18] 0.979 | [19] 1.03 | [20] 0.976 | [21] 0.999 | [22] 0.941 | [23] 1.01 | [24] 1.04 | [42] 1.02
